# HT1080-NT tox = kills 2HG-producing HT-1080-NT fibrosarcoma cells. HT-1080-NT fibrosarcoma viability, CellTiter-Glo ATP luminescence, 48 h. AID 686970. Potency, µM (titrated, usually from 46.1 µM), hits mostly cytotoxic. 1.6% of 360,000 active;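 note: NT is the 2HG producing partner of a matched IDH1 knockdown line; nearly all actives have a fitted effect of over 55% in size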
#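 Read-out is CellTiter-Glo luminescence after 10 minutes at room temperature, following 48 hours' compound treatment of HT-1080-NT cells (750 cells/well, RPMI, 5% FBS, 37 degrees C).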
# ALOX12 inh = ALOX12 (human) lipoxygenase inhibition | purified 12hLO, xylenol orange hydroperoxide absorbance | Potency, µM (top dose mostly 108 µM), most hits filed as inhibitors | P18054 | 1.1% of 580,000 active
# Target sequence (P18054 whole entry, looked up): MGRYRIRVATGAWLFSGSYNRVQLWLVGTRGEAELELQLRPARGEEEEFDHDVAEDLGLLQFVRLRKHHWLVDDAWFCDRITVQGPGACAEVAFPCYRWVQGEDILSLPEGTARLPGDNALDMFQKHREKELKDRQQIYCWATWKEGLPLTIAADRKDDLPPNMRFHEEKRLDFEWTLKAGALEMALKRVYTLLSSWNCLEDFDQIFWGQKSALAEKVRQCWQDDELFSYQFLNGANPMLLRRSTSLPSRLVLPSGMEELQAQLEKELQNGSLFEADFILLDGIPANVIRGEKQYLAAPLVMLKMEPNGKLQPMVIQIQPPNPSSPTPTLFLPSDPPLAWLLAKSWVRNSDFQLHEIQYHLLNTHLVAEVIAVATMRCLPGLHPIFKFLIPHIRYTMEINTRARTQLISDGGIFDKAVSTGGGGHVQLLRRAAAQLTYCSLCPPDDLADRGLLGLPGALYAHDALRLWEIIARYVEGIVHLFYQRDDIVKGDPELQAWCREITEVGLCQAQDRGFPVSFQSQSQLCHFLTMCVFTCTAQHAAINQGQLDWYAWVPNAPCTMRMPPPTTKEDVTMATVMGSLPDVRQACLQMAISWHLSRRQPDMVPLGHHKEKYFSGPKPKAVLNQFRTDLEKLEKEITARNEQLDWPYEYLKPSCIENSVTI
#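 Purified human 12hLO at 150 nM in 25 mM Hepes, 0.01% Triton X-100, pH 7.0, preincubated 15 min at room temperature with compound. Reaction started with 40 uM arachidonic acid, 30 min at room temperature. Hydroperoxide measured by Fe-xylenol orange, 573/405 nm absorbance ratio.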
# HT1080 IDH1KD tx = HT-1080 IDH1 knockdown cell toxicity (counter line). HT-1080 IDH1 knockdown viability, ATP luminescence, 48 h. Potency, µM (doses to about 46.1 µM), actives largely listed as cytotoxic. 2% of 360,000 active
#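 Viability of IDH1-knockdown HT-1080 fibrosarcoma cells was assessed by CellTiter-Glo after 48 h at 37 °C with titrated compound; concentration-effect curves were classified by fit quality and response size.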
# IL-1B inflam inh = blocks inflammasome-driven IL-1 beta release. THP-1 LPS/ATP IL-1B secretion, AlphaLISA, 16 h; hits give low values. activity change, % at 57.5 µM. 4.7% of 360,000 active. AID 743279; in the data active = activity change below about -50%; inconclusive = mostly about -30% to -49%
#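 Secreted IL-1B measured by AlphaLISA bead assay after 16 h compound exposure of THP-1 cells; compounds (final up to 57.5 uM) added 1 h before LPS (250 ng/mL) and ATP (1.25 mM) stimulation; lower signal means less secretion.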
# DT40 TDP1 no CPT = qHTS for Inhibitors of human tyrosyl-DNA phosphodiesterase 1 (TDP1): qHTS in cells in absence of CPT; DT40 Tdp1-/- hTDP1 cells, no CPT, ATP luminescence, 48 h; Potency, µM (highest dose often 46.2 µM), hits mostly inhibitors; 15% of 420,000 active; note: nearly all actives have a fitted effect of over 55% in size
#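 Seeded 400 DT40-hTDP1 cells/well (vehicle DMSO, no 20 nM CPT); pinned compounds; ≥48 hr at 37 °C; CellTiter-Glo luminescence as viability measure.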
# TDP1 cell CPT = growth inhibition of DT40 Tdp1-/-;hTDP1 cells with camptothecin (screen for TDP1 inhibitors); chicken DT40 Tdp1-/-;hTDP1 cells + 20 nM CPT, ATP luminescence, 48 h; 12% of 420,000 active; Potency, µM (highest dose often 46.2 µM), actives largely listed as inhibitors; note: nearly all actives have a fitted effect of over 55% in size
#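 Chicken DT40 Tdp1-/- cells complemented with human TDP1, 400 cells/well, exposed to compounds plus 20 nM camptothecin for at least 48 h at 37 C; viability read as ATP content by CellTiter-Glo luminescence.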
# A number is an active result; i = inactive; ? = inconclusive; nt = no result shown; [ ] = another dose, or the depositor's remark. The full list was thinned out, with hits kept by preference. Unless noted, calls come from the whole dose curve; as a rule, active = well fitted curve in the direction sought with a large enough effect; inconclusive = small, poorly fitted or top-dose-only effect, or another doubt; inactive = no such curve, though single readings can be large; an effect the other way counts as inactive or inconclusive.
SMILES,HT1080-NT tox,ALOX12 inh,HT1080 IDH1KD tx,IL-1B inflam inh,DT40 TDP1 no CPT,TDP1 cell CPT
COc1cccc(-c2cnc3c(NC(C)=O)cc(-c4cccc(C(=O)NCCN(C)C)c4)cn23)c1,16.4µM,i,?,i,18.4µM,?
OCc1cc(CC2(NCc3ccccc3O)COC2)no1,nt,i,nt,nt,nt,nt
O=C(Cn1nnc2ccccc21)c1cccc([N+](=O)[O-])c1,i,i,i,i,i,i
COc1ccc(CCNC(=O)c2ccc3c(c2)N(Cc2ccc(Cl)cc2)C(=O)c2ccccc2S3)cc1OC,nt,i,nt,nt,16.4µM,?
Nc1nc(=S)c2[nH]c(=S)[nH]c2[nH]1,i,7.9µM,?,i,i,i
Cc1ccc2occ(CC(=O)N(Cc3ccc(Cl)cc3)Cc3ccco3)c2c1,nt,i,nt,nt,23.1µM,?
c1ccc2c(c1)ccc1ncccc12,i,i,i,i,i,i
COc1ccc(-n2cc(C(=O)NCCc3cc(OC)ccc3OC)c3ccccc3c2=O)cc1,nt,i,nt,nt,20.6µM,16.4µM
CN1CCN(CCNC(=O)CC2CCN(C(=O)c3ccc4nc(-c5ccccc5)oc4c3)CC2)CC1,nt,i,nt,nt,nt,nt
Nc1n[nH]c2ccccc12,i,i,i,i,i,i
CCOC(=O)/C(C#N)=C/c1cc2cc(C)c(C)cc2nc1Cl,i,i,i,i,?,?
O=C(COCc1cc(-c2ccc(F)cc2)on1)Nc1cc(F)ccc1F,nt,i,nt,nt,i,i
COC(=O)c1c(C)oc2ccc(N(C(=O)Oc3ccccc3)S(=O)(=O)c3ccc(C(C)(C)C)cc3)cc12,nt,i,nt,nt,1.5µM,3.7µM
O=C(/C=C/c1ccccc1)NC(NC(=S)Nc1cc(Cl)ccc1Cl)C(Cl)(Cl)Cl (stereo unspecified),?,i,?,-65.8,5.17µM,5.17µM
O=C(NNS(=O)(=O)c1ccccc1)c1cnn(-c2ccccc2)c1-n1cccc1,?,i,i,i,12µM,8.2µM
CCn1cc(C(=O)O)c(=O)c2cc(F)c(N3CCNC(C)C3)c(F)c21 (stereo unspecified),nt,i,nt,nt,?,15µM
Brc1ccccc1N/N=C(/C=C/c1ccccc1)c1ccccc1,nt,i,nt,nt,nt,nt
COc1ccc(CNC(=O)C2CCN(C(=O)c3ccc(-n4ccc5ccccc54)s3)CC2)cc1,nt,i,nt,nt,13µM,10.3µM
COc1ccc(N2C(=O)CN(Cc3ccc4c(c3)OCO4)[C@H]3CS(=O)(=O)C[C@H]32)cc1Cl,nt,i,nt,nt,nt,nt
CCOC(=O)C1CCCN(CC(=O)/C=C2/N(C)c3ccccc3C2(C)C)C1 (stereo unspecified),i,?,i,i,13µM,?
O=C(COc1ccccc1)N1CCC2(CC1)NC(=O)N(c1cccc(F)c1)N2,nt,2.8µM,nt,nt,nt,nt
CC(=O)N1c2c(cc(Br)cc2S(=O)(=O)N2CCOCC2)CC1C (stereo unspecified),i,i,i,i,i,i
O=C(Nc1ccc(C(F)(F)F)cc1)c1nn(-c2ccccc2)c(=O)c2ccccc12,nt,i,nt,nt,nt,nt
Cc1ccc(/C=C/c2onc(C)c2S(=O)(=O)N2CCC(C(=O)Nc3cc(F)ccc3F)CC2)cc1,nt,i,nt,nt,i,?
CC(C)Cc1nnc(NC(=O)Cn2ccc3ccc(F)cc32)s1,nt,i,nt,nt,nt,nt
SMILES,HT1080-NT tox,ALOX12 inh,HT1080 IDH1KD tx,IL-1B inflam inh,DT40 TDP1 no CPT,TDP1 cell CPT
COc1cc(CN2C[C@@H](CO)O[C@@H](n3cnc4c(NCc5ccc(F)cc5)ncnc43)C2)cc(OC)c1OC,i,i,i,-69,?,16µM
CCCC(c1nnnn1Cc1ccc(OC)cc1)N1CCN(c2ccccc2)CC1 (stereo unspecified),i,i,i,i,23µM,?
COC(=O)c1c(C)sc2c1OC(N)=C(C#N)C21C(=O)N(Cc2ccc(F)cc2)c2ccccc21 (stereo unspecified),nt,i,nt,nt,nt,nt
COc1ccc(N2CCN(S(=O)(=O)c3ccc(OC)c(C(=O)N4CCOCC4)c3)CC2)cc1,i,?,i,i,i,i
CCOC(=O)C1=CC[C@@H](c2ccc(OC)cc2)N(S(=O)(=O)c2ccc(C)cc2)[C@H]1CC,i,i,?,i,18.4µM,14.6µM
COc1ccc(CCNC(=O)c2cc3cc(F)ccc3nc2C)cc1OC,i,i,i,i,9.2µM,20.6µM
Cc1c(O)ccc(C(=O)CN2CCN(Cc3ccccc3)CC2)c1O,i,i,i,i,i,i
CCc1ccc(OCCCCn2c(CCNC(=O)C3CCCCC3)nc3ccccc32)cc1,nt,nt,nt,nt,10µM,7.1µM
O=c1oc2ccc(Cl)cc2cc1S(=O)(=O)N1CCc2ccccc2C1,nt,i,nt,nt,nt,nt
COc1ccc(CCNc2ncnc3c2cnn3-c2ccc(C)c(Cl)c2)cc1,nt,?,nt,nt,?,21µM
C(#Cc1ccc(C#CCN2CCCC2)cc1)CN1CCCC1,i,i,i,i,20.6µM,?
CCn1ccc2oc(C)c(C(=O)N3CCN(c4ccc(OC)cc4)CC3)c2c1=O,nt,i,nt,nt,nt,nt
CN(C)CC1(O)CCC2(CCN(C(=O)C3CCCC3)CC2)CC1,nt,i,nt,nt,nt,nt
CN(C1CCc2ccccc2C1)[S+](=O)([O-])c1cccs1 (stereo unspecified),nt,i,nt,nt,nt,nt
CC1CCC2(CC1)NC(=O)N(CC(=O)Nc1ccccc1F)C2=O (stereo unspecified),nt,i,nt,nt,nt,nt
Cc1ccc(C(CC(=O)Nc2ccc(F)c(Cl)c2)N2Cc3ccccc3C2=O)cc1 (stereo unspecified),nt,i,nt,nt,?,?
O=C(Cn1c(=O)n(-c2ccc(Cl)cc2)c(=O)c2c3c(sc21)CCC3)c1ccc(F)cc1,nt,?,nt,nt,9.2µM,8.2µM
O=C(Nc1ncc(Cc2cccc(Cl)c2Cl)s1)c1ccc([N+](=O)[O-])cc1,i,i,i,i,16µM,13µM
Cc1cc(C)cc(NC(=O)CSc2oc(-c3cccs3)nc2S(=O)(=O)c2ccccc2)c1,nt,?,nt,nt,5.8µM,21µM
CNC(=O)CN(Cc1ccccc1F)S(=O)(=O)c1ccc(C)cc1,nt,i,nt,nt,nt,nt
CC1CCCC=CC2CC(OC(=O)CN(C)C)CC2C(O)C=CC(=O)O1 (stereo unspecified),?,i,0.029µM,i,1µM,0.92µM
CN(C)S(=O)(=O)c1ccc(Nc2nc(C3CC3)nc3c2nnn3Cc2ccccc2Cl)cc1,?,i,5.8µM,i,8.2µM,9.2µM
CCOc1cc(N2CCOCC2)c(OCC)cc1NC(=O)COC(=O)CCOc1ccc(C(C)(C)C)cc1,i,i,i,i,?,?
CC(=O)c1cccc(NC(=O)CN2C(=O)NC3(CCC(C(C)(C)C)CC3)C2=O)c1 (stereo unspecified),nt,i,nt,nt,nt,nt
CC(C)n1cnc2cc(NCc3nc4ccccc4n3C)ccc21,i,i,i,i,i,i
SMILES,HT1080-NT tox,ALOX12 inh,HT1080 IDH1KD tx,IL-1B inflam inh,DT40 TDP1 no CPT,TDP1 cell CPT
C/C(=N\NC(=S)NCc1ccccc1)c1ccco1,i,?,i,i,?,?
O=C(Nc1cccc(OC(F)(F)F)c1)C1Cc2c(-c3ccco3)ccnc2O1 (stereo unspecified),i,i,?,i,18µM,?
O=S(=O)(c1cccs1)N1CN(Cc2ccco2)c2nc3ccccc3nc21,i,i,i,i,13µM,?
COc1ccc(-c2c(C(C)=O)c(C)nc3sc4c(c23)NC(c2ccccc2)NC4=O)cc1 (stereo unspecified),i,i,i,i,i,i
Cc1ccc(CN2CC[C@@H]3OCC(=O)N(Cc4ccccc4)[C@H]3CC2)o1,nt,i,nt,nt,nt,nt
Cc1ccc2c(CN3CCN(Cc4ccccc4Cl)CC3)cc(=O)oc2c1,nt,i,nt,nt,23µM,16µM
Cc1ccc(CN2CCSc3ccc(C(=O)NCc4ccco4)cc32)cc1,i,i,?,?,?,?
CCn1c(SCC(=O)c2[nH]c(C)c(C(C)=O)c2C)nnc1-c1cccs1,i,i,i,i,18µM,?
